TSG101-PTAP inh: qHTS Assay for Iinhibitors of HIV-1 Budding by Blocking the Interaction of PTAP/TSG101 | 340,000 tested, under 10 active | Potency, µM (doses to about 115 µM), for the others: top-dose activity change, negative = inhibition, hits mostly inhibitors | Fluorescence polarization, FITC-PTAP peptide / Tsg101 binding | Tumor susceptibility gene 101 protein (Homo sapiens), Q99816; active = well fitted inhibition curve with a large enough effect in the main read-out, with a control signal flat, not every such curve was filed as active; inconclusive = small, poorly fitted or top-dose-only effect, or effect the other way, or a change in a side signal; inactive = no such curve, though single readings can be large or run the other way; note: potency is the fitted concentration of half-maximal effect; % of control where 0% means no effect
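Compounds were pin-transferred onto Tsg101 binding domain (10 uM final) in HEPES pH 7.5 buffer, then FITC-PTAP peptide was added at 50 nM final. After 20 min at RT, polarization reported peptide displacement across a qHTS concentration series.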
KCNH2 3.1 block: qHTS for Inhibitors of KCHN2 3.1: Mutant qHTS; Potassium voltage-gated channel subfamily H member 2, brain isoform KCNH2 3.1 (human); U2OS KCNH2 3.1, thallium flux FluxOr; hits give low values; activity change, % (tested at about 1.8 µM); hit rate 0.95% among 340,000; AID 720553, 2013;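 active = maximum activity change below -70%; inconclusive = maximum activity change from -70% to -50%; inactive = maximum activity change above -50%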;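 note: thallium influx rate constant from kinetic fluorescence after stimulation buffer; % is set by controls: 0 for no effect and ±100 for the full control effect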
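Thallium flux via FluxOr fluorescence (Red40 quencher, 45 min loading) in U2OS cells virally expressing the KCNH2 3.1 isoform (1.77 x 10^8 /mL virus, overnight at 37 C). Rate constants from 2-min kinetic reads post-stimulation, normalised to positive and negative controls.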
KCNH2 WT inh: qHTS for Inhibitors of KCHN2 3.1: Wildtype qHTS; hit rate 0.37% among 340,000; Voltage-gated inwardly rectifying potassium channel KCNH2 (Homo sapiens), Q12809; activity change, % at 1.84 µM; U2OS, BacMam KCNH2, thallium flux FluxOr; hits give low values; AID 720551, 2013;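 active = maximum activity change below -70%; inconclusive = maximum activity change between -70% and -50%; inactive = maximum activity change above -50%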; note: % is set by controls: 0 for no effect and ±100 for the full control effect
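U2OS cells were transduced with wild-type KCNH2 virus (2.03 x 10^8 / mL) for 4 h at room temperature, then cultured overnight at 37 C. Thallium flux was read with FluxOr dye. Rate constants were normalized to DMSO controls.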
Tb PFK inh-1: qHTS Assay to Find Inhibitors of T. brucei phosphofructokinase | T. brucei PFK, ADP-Glo luminescence | hit rate 0.17% among 330,000 | Potency, µM (highest dose often 57.5 µM), for the others: top-dose activity, negative = inhibition, most hits filed as inhibitors | ATP-dependent 6-phosphofructokinase (Trypanosoma brucei brucei), O15648;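 note: potency is the fitted concentration of half-maximal effect; 0% = uninhibited 1x PFK enzyme wells and -100% = no-enzyme wells; nearly all actives have a fitted effect of over 60% in size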
Target sequence (O15648 whole entry, looked up): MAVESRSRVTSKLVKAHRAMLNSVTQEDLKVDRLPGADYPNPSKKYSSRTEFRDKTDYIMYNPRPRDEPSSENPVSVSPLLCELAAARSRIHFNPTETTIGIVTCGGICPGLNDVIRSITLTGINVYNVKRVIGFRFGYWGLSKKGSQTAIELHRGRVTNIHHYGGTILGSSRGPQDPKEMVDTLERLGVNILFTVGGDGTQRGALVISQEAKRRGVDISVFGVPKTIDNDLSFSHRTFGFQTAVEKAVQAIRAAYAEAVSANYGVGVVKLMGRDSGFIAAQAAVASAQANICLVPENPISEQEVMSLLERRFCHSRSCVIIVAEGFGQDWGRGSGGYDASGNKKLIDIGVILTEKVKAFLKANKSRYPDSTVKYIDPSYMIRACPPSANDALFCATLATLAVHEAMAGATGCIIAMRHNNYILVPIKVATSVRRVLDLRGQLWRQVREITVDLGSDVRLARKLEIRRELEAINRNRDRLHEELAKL
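ADP-Glo luminescence quantified ADP after 45 min at room temperature, with 1.25 nM T. brucei PFK, 0.1 mM ATP and 0.5 mM fructose-6-phosphate in pH 8.0 TEA buffer. qHTS titrations up to 57 µM; curves classified by quality.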
TbPFK ATP: Tb PFK orthogonal confirmatory assay using ATP depletion (Kinase-Glo Plus) as an alternative measure of Tb PFK activity: Hit Validation; shares compounds with Tb PFK inh-1; Tb PFK enzyme, ATP depletion, Kinase-Glo Plus luminescence; Potency, µM (top dose mostly 57.5 µM), for inactives: at the top dose inhibition; hit rate 47% among 1,100; calls by dose curve; note: potency is the fitted concentration of half-maximal effect; nearly all actives have a fitted effect of over 60% in size
Tb PFK inh-2: Inhibitors of T. brucei phosphofructokinase: Hit Validation | shares compounds with Tb PFK inh-1 | purified T. brucei PFK, ADP-Glo luminescence, 45 min | Potency, µM (top dose mostly 57.5 µM), without a hit: top-dose activity change, negative = inhibition, most hits filed as inhibitors | hit rate 41% among 1,100;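 note: potency is the fitted concentration of half-maximal effect; plate controls were full PFK enzyme control for no effect and no enzyme control for full effect; nearly all actives have a fitted effect of over 60% in size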
Numbers without * were called inactive; ? = inconclusive; . = no result given. Most compounds without a hit are left out; they make up all but 1.2% or so of the library. Unless noted, calls come from the whole dose curve; as a rule, active = well fitted inhibition curve with a large enough effect; inconclusive = small, poorly fitted or top-dose-only effect, or effect the other way; inactive = flat fitted curve, though single readings scatter.

SMILES	TSG101-PTAP inh	KCNH2 3.1 block	KCNH2 WT inh	Tb PFK inh-1	TbPFK ATP	Tb PFK inh-2
S=C(NCCN1CCOCC1)N1CCN(c2cccc(Cl)c2)CC1	2%	-5	4	?	?	27µM*
Cc1cc(CSc2ccccc2)ccc1NC(=O)COc1ccccc1	-6%	-25	-1	?	?	?
O=C(CNC(=O)c1cccc(Cl)c1)Nc1ccc(Br)cc1C(=O)c1ccccc1	0%	-16	-10	5%	.	.
O=C(Nc1ccc(Cl)cc1)Nc1ccc(S(=O)(=O)Nc2ncccn2)cc1	5%	17	-2	15µM*	8.5µM*	27µM*
O=c1c2ccccc2sn1-c1cc(S(=O)(=O)N2CCOCC2)ccc1N1CCCC1	2%	2	5	9.5µM*	?	?
COc1cc(OC)c(OC)cc1CN1CCN(C(=O)Cc2ccccc2)CC1	-1%	16	5	-1%	.	.
CC1=C2C(=O)C3C(CC=C4CC(O)CCC43C)C2CCC12OC1CC(C)CNC1C2C (configuration not stated)	-1%	-4	0	0%	.	.
CC(=NCCCn1ccnc1)c1c(O)n(-c2ccccc2)c(=O)[nH]c1=O	1%	1	5	0%	.	.
O=C1Nc2ccccc2C(=O)C1(Cl)Cc1ccccc1 (configuration not stated)	-2%	-6	0	?	11µM*	13µM*
CN(C)/C=C/C(=O)C(Cl)(Cl)Cl	0%	11	2	3%	.	.
Cc1nn(Cc2ccc(Cl)c(Cl)c2)c(C)c1NC(=O)c1cc(-c2ccco2)on1	3%	-15	-21	4.8µM*	2.7µM*	6µM*
CCOC(=O)Cc1csc(-n2sc3ccccc3c2=O)n1	-8%	4	-4	11µM*	?	?
O=C(NCC1=C(c2ccc3ccccc3c2)C[C@@H]2CC[C@H]1N2Cc1ccco1)c1cccnc1	.	-21	1	.	.	.
CN(C)c1ccc(/C=C/[N+](=O)[O-])cc1	-1%	-3	-12	-5%	.	.
CCN(CC(=O)Nc1ccc(NC(C)=O)cc1)C(=O)CSC(c1ccccc1)c1ccccc1	-9%	9	0	4%	.	.
N#CC1=C(N)C(C#N)(C#N)C(c2ccc[nH]2)C2CCCC=C12 (configuration not stated)	6%	6	14	?	11%	-21%
CC1=NN=C(c2ccc(N)cc2)c2cc3c(cc2C1)OCO3	-5%	1	0	0%	.	.
O=C(O)c1cc(-c2ccco2)nn1-c1ccc(Cl)cc1	-6%	4	-2	?	?	?
Cc1cc(C)c2oc(C(=O)Nc3ccc(S(=O)(=O)Nc4nccs4)cc3)cc(=O)c2c1	-4%	-5	-15	?	-29%	?
CC(C)CNC(=O)/C=C/C=C/CCCCCC/C=C/c1ccc2c(c1)OCO2	0%	-10	3	6%	.	.
O=c1c2ccccc2[se]n1-c1ccccc1	0%	10	5	4.8µM*	.	.
CN(C)c1ccc(NC(=S)c2ccc3ccccc3n2)cc1	0%	-13	10	?	9.5µM*	9.5µM*
O=C(O)c1ccc(Cl)nc1	1%	-6	-1	8%	.	.
C[C@]12CCC(=O)C=C1C=CC1C2CC[C@]2(C)C(=O)CCC12 (some centres not stated)	0%	0	-3	-1%	.	.
CCCOc1ccc(/C(O)=C2/C(=O)C(=O)N(CCCn3ccnc3)C2c2ccc(C)o2)cc1 (configuration not stated)	-6%	-2	-4	?	?	30µM*
SMILES	TSG101-PTAP inh	KCNH2 3.1 block	KCNH2 WT inh	Tb PFK inh-1	TbPFK ATP	Tb PFK inh-2
N#Cc1nc(-c2cccc3ccccc23)oc1NCC#CCOC(=O)c1cccs1	.	.	.	21µM*	8.5µM*	27µM*
CC(=O)Nc1cc(C(=O)CSc2nnc(C3CC3)n2C2CC2)ccc1O	-2%	-6	1	?	?	?
COc1ccc(CCC(=O)N2C[C@H]3C[C@@H](C2)c2cccc(=O)n2C3)cc1	-3%	1	-10	1%	.	.
CSc1ccc(C(=O)C2CCCN(Cc3cccnc3)C2)cc1 (configuration not stated)	3%	0	0	-3%	.	.
CCOC(=O)c1c(-c2ccc(C)o2)csc1NC(=O)COC(=O)c1ccc(NC(N)=O)cc1	0%	2	2	2.1µM*	?	-20%
COc1ccc(OC)c(NC(=O)c2cc(-c3cc(C)ccc3O)n[nH]2)c1	-3%	-14	-9	?	-19%	?
CN(C)c1cc(Cl)c2nonc2c1N	-2%	9	-4	?	21µM*	?
Cc1ccccc1NC(=O)NCCN1CC1	-4%	0	-1	3%	.	.
COc1ccc(S(=O)(=O)N2CCOCC2)cc1NC(=O)COC(=O)Cc1ccccc1	-6%	-36	-12	-1%	.	.
O=C(NCCCN1CCCCCC1)c1ccc(CS(=O)(=O)Cc2ccccc2F)o1	-1%	.	5	?	-31%	?
COC(=O)C1=C(c2ccc(OC)c(OC)c2)C[C@@H]2CC[C@H]1N2C(=O)NCc1cccc2ccccc12	-7%	1	11	0%	.	.
Cn1cc(C(=O)OCC(=O)N2CCCCC2)c2ccccc21	-3%	0	0	4%	.	.
CCc1cccc(C)c1NC(=O)COC(=O)CNS(=O)(=O)/C=C/c1ccccc1	-7%	11	-4	?	?	27µM*
